In PubChem BioAssay (NCATS):
Several values for one entry are separate records, joined by “and”; a condition that tells them apart may be missing. Equal values may be shown once. Results filed as inconclusive are left out. Unmarked numbers belong to inactive results. Activity calls are given as the source filed them. The call rests on the fitted dose curve; in most records, active means well fitted curve in the direction sought with a large enough effect; inconclusive means small, poorly fitted or top-dose-only effect, or another doubt; inactive means no such curve, though single readings can be large; an effect the other way counts as inactive or inconclusive.

Assay: Primary qHTS for inhibitors of nuclear receptor binding SET domain protein 2 (NSD2) in an isogenic RCH-ACV NSD2 p.E1099K mutant (9B) (AID 1645876)
Conditions: RCH-ACV NSD2 E1099K (9B) viability, CellTiter-Glo, 72 h; series mostly up to 44.9 µM; activity change, negative = viability loss: at the top concentration
Further: nearly all actives have a fitted effect of over 70% in size.
On the % scale 0 is the no-effect control and ±100 the full control effect; potency means the concentration at half of the fitted maximal effect.

Row | Structure (SMILES) | Potency | activity change, negative = viability loss | outcome
1 | C[C@@]1(C(=O)Nc2ccc(F)nc2)CCCN1c1nc(Nc2cc(C3CC3)[nH]n2)c2cccn2n1 | 2.95 µM (active) |  | 
2 | COc1ccc2nc3cc(Cl)ccc3c(Nc3cc(CN4CCCC4)c(O)c(CN4CCCC4)c3)c2n1 | 2.95 µM (active) |  | 
3 | CCN(CCO)CCCOc1ccc2c(Nc3cc(CC(=O)Nc4cccc(F)c4)[nH]n3)ncnc2c1 | 5.9 µM (active) |  | 
4 | COC1CCC(C(=O)c2ccc3nc4c(cc3c2)CCCO4)CC1 (stereo unspecified) |  | -12.1% | 
5 | CCC(C)SSc1ncc[nH]1 (stereo unspecified) | 9.34 µM (active) |  | 
6 | Cc1cccc(-c2[nH]c(C(C)(C)C)nc2-c2ccc3c(c2)OCO3)n1 | 4.61 µM (active) and 4.17 µM (active) |  | 
7 | Nc1ncnc2c1ncn2[C@@H]1O[C@H](CO)[C@@H](O)[C@@H]1O | 16.6 µM (active) |  | 
8 | Cc1ccc(C2=Nc3ccc(Cl)cc3OC2)cc1 |  | -19.9% | 
9 | CN(C)CCCNC(=O)c1ccc(-c2cc(O)c3ncccc3c2)cc1 | 9.2 µM (active) and 10.5 µM (active) |  | 
10 | CCCCOCCOc1nc(-c2ccc(C(=O)O)c(F)c2)sc1C |  | -4.27% | 
11 | COc1cc2c(cc1Cc1cccc(Cl)c1F)c(=O)c(C(=O)O)cn2[C@H](CO)C(C)C | 7.42 µM (active) |  | 
12 | CC(=O)Nc1cccc(-n2c(=O)n(C3CC3)c(=O)c3c(Nc4ccc(I)cc4F)n(C)c(=O)c(C)c32)c1 | inactive |  | 
13 | CC(C)[C@H](O)C(=O)N[C@@H](C)C(=O)N[C@@H]1C(=O)N(C)CCc2ccccc21 |  |  | inactive
14 | CCCCC(C)(C)[C@H](O)C=C[C@H]1[C@H](O)CC(=O)[C@H]1CC=CCCCC(=O)O |  | -5.97% | 
15 | CN(C)CC[C@H](CSc1ccccc1)Nc1ccc(S(=O)(=O)NC(=O)c2ccc(N3CCN(Cc4ccccc4-c4ccc(Cl)cc4)CC3)cc2)cc1[N+](=O)[O-] | 4.17 µM (active) |  | 
16 | Cc1cc(NC(=O)Nc2ccc(N(C)C)cc2)c2cc(F)cc(F)c2n1 |  | -21.1% [at 17.3 µM] | 
17 | NC[C@H]1O[C@H](O[C@@H]2[C@@H](O)[C@@H](O[C@H]3O[C@H](CO)[C@@H](O)[C@H](N)[C@@H]3O)[C@H](N)C[C@@H]2N)[C@H](O)[C@@H](O)[C@H]1O |  |  | inactive
18 | CC(C)(F)C[C@H](N[C@@H](c1ccc(-c2ccc(S(C)(=O)=O)cc2)cc1)C(F)(F)F)C(=O)NC1(C#N)CC1 |  | 4.45% | 
19 | Cc1nc(NC(=O)N2CCC[C@@H]2C(N)=O)sc1-c1csc(C(C)(C)C)n1 | 7.31 µM (active) |  | 
20 | CCC[C@H](Nc1nc(-c2ccc(NC(=O)NCC)c(OC)c2)ncc1C)c1cccnc1 | 0.0263 µM (active) |  | 
21 | CN(C)CCN(C)C(=O)c1ccc(NC(=O)Nc2ccc(-c3nc(N4CCOCC4)c4ccn(CC(F)(F)F)c4n3)cc2)cc1 | 0.0209 µM (active) |  | 
22 | O=C(O)c1nc(=O)[nH]c(=O)[nH]1 |  | 0.798% [at 17.3 µM] | 

Assay: Primary qHTS for inhibitors of nuclear receptor binding SET domain protein 2 (NSD2) in an RCH-ACV wild type WT cells (2C) (AID 1645877)
Conditions: RCH-ACV (leukaemia line) NSD2 WT (2C) viability, CellTiter-Glo, 72 h; series mostly up to 44.9 µM; activity change, negative = cell killing: at the top concentration

Row | Structure (SMILES) | Potency | outcome | activity change, negative = cell killing [%]
23 | C=CC(=O)Nc1cccc(Sc2nc(Nc3ccc(N4CCN(C)CC4)cc3)ncc2Cl)c1 | 2.3 µM (active) and 2.63 µM (active) |  | 
24 | CC(C)Oc1cc(Nc2nc(N[C@@H](C)c3ccc(F)cn3)ncc2Cl)[nH]n1 | 9.34 µM (active) and 6.51 µM (active) |  | 
25 | COc1cc2c(cc1OC)CC(=O)N(CCCN(C)C[C@H]1Cc3cc(OC)c(OC)cc31)CC2 |  | inactive | 
26 | COc1ccc(-c2oc3c(CC=C(C)C)c(O)cc(O)c3c(=O)c2O)cc1 |  |  | -18.1
27 | NCc1c[nH]c(=S)n1[C@H]1CCc2c(F)cc(F)cc2C1 |  |  | -14.7
28 | CCN(CCO)CCCOc1ccc2c(Nc3cc(CC(=O)Nc4cccc(F)c4)[nH]n3)ncnc2c1 | 132 nM (active) |  | 
29 | Cc1cccc(-c2[nH]c(C(C)(C)C)nc2-c2ccc3c(c2)OCO3)n1 | 4.11 µM (active) and 4.17 µM (active) |  | 
30 | CC(C)(F)C[C@H](N[C@@H](c1ccc(-c2ccc(S(C)(=O)=O)cc2)cc1)C(F)(F)F)C(=O)NC1(C#N)CC1 |  |  | -2.15
31 | Cc1nc(NC(=O)N2CCC[C@@H]2C(N)=O)sc1-c1csc(C(C)(C)C)n1 | 7310 nM (active) |  | 
